Biological target: Torsin-1A-interacting protein 2 (Homo sapiens) (UniProt Q8NFQ8)
Experiment: small molecules binding lysate-expressed LULL1 – cell lysate, human LULL1 lysate, 635/667 nm fluorescence, primary screen (AID 1092);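 also: score merges per-feature 667 nm fluorescence with signal-to-noise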
Conditions: small-molecule microarray, hLULL1 lysate binding, 635 nm fluorescence; higher = more signal

Chain of Torsin-1A-interacting protein 2 (Homo sapiens) (Q8NFQ8 whole entry, looked up): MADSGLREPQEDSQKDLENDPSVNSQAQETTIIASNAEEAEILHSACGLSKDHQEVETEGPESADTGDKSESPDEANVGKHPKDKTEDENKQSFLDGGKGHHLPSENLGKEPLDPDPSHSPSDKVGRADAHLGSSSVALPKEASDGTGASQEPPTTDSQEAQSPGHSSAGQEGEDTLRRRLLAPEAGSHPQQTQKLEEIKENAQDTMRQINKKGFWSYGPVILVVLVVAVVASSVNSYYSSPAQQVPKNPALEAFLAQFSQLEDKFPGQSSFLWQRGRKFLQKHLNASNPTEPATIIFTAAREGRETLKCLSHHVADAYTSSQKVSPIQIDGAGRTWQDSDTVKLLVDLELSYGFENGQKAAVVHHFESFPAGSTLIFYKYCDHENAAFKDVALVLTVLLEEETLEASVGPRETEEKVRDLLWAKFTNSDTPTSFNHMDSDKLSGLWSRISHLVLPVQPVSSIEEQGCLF

Row | Compound | composite z-score
1 | CCOC(=O)[C@H](Cc1ccccc1)NC(=O)CCC1CC(OC(=O)NCc2ccc3c(c2)OCO3)CC2(CCCC(COC(=O)NCc3cccc(C(F)(F)F)c3)O2)O1 (stereo partly specified) | 0.735
2 | CC(=O)OC[C@H]1O[C@@H](ON=C[C@@H](C)[C@H](OCc2ccccc2)C(C)C)[C@H](OC(C)=O)[C@@H](OC(C)=O)[C@@H]1OC(C)=O | -1.59
3 | O=C1[C@H]2[C@H]3[C@H](O)[C@H](O)CC(=NOCc4ccccc4)[C@H]3CC[C@H]2C(=O)N1C[C@@H]1CCCO1 | 0.78
4 | CO[C@@H]1COC(=O)[C@@H]2CCCN2C(=O)[C@@H](C)COC(=O)[C@H](COCc2ccccc2)NC(=O)CC=C[C@H]1C | 0.445
5 | C=C(/C(=C/C[C@H](OC(C)=O)c1ccc(OCCO)cc1)c1cnc2ccccc2c1)C(C)C | 1.67
6 | COC(=O)CC=C[C@@H](C)[C@H](OC)c1ccccc1Br | 0.154
7 | COc1ccccc1CN1C(=O)c2ccccc2[C@@H](C(=O)NCC(F)(F)F)[C@@H]1c1ccc(CO)cc1 | 2.37
8 | O=C1[C@H]2[C@H]3[C@H](O)[C@H](O)CC(=NO[C@@H]4O[C@H](CO)[C@@H](O)[C@H](O)[C@H]4O)[C@H]3CC[C@H]2C(=O)N1C1CCCCC1 | 1.58
9 | CC(C)=CCCC(C)=CCON=C1C[C@@H](O)[C@@H](O)[C@@H]2[C@@H]3C(=O)N(C[C@@H]4CCCO4)C(=O)[C@@H]3CC[C@@H]12 | 2.34
10 | C=CC[C@@H]1C=C[C@H](ON=C2c3cc(OC)ccc3O[C@H](c3cccc(OC)c3)[C@H]2O)[C@@H](CO)O1 | 0.813
11 | CCc1cc2c(nc1CC)CCN(CCC(C)=NOC[C@@H](O)COCc1ccco1)C2 | -1.51
12 | CCN1C(=O)[C@H]2[C@H]3[C@H](O)[C@H](O)CC(=NOC(C)CN4CCCCc5nc(C)c(C)cc54)[C@@H]3CC[C@H]2C1=O (stereo partly specified) | -0.414
13 | COCCOC(=O)N1C(=O)[C@@]2(c3cc(C#CC4(O)CCCCCC4)ccc31)[C@H](c1ccc(OCCO)cc1)N1[C@H](c3ccccc3)[C@H](c3ccccc3)OC(=O)[C@H]1[C@@H]2C(=O)NC[C@H](O)c1ccccc1 | 2.87
14 | CC1CC/C=C\[C@H]2OC34C=CCN(C(C)C)C(=O)[C@H]3N(CCCO)C(=O)[C@@H]4C2C(=O)O1 (stereo partly specified) | 1.29
15 | CCCNC(=O)OC[C@H]1O[C@H](CCON=CC[C@@H]2C=C[C@H](OC(C)=O)[C@@H](COC(C)=O)O2)C=C[C@@H]1Oc1ccc(OC)cc1 | 0.667
16 | Cc1ccc(S[C@]2(C(=O)O)CC(=O)N(Cc3ccccc3)[C@@H]2c2ccc(CO)cc2I)cc1 | 1.28
17 | CC(=O)C[C@H](O)[C@@H](NC(=O)OC(C)(C)C)C(C)C | -1.18
18 | COC(=O)C1=CCC(c2cccc(Cl)c2)O1 (stereo unspecified) | 1.82

Row | Compound | composite z-score
19 | COCCCNC(=O)[C@@]1(CCS(=O)(=O)c2ccccc2)N=C(c2ccc(OCCCO)cc2)O[C@H]1c1ccccc1 | 3.43
20 | O=C(NN=C1C[C@@H](O)[C@@H](O)[C@@H]2[C@@H]3C(=O)N(c4cccc(Oc5ccccc5)c4)C(=O)[C@@H]3CC[C@@H]12)OCc1ccccc1 | 1.46
21 | CCOC(=O)NN=C1C[C@@H](O)[C@@H](O)[C@@H]2[C@@H]3C(=O)N(C[C@@H]4CCCO4)C(=O)[C@@H]3CC[C@@H]12 | 0.375
22 | COC(=O)c1c(CC[C@@H](CO)NC(=O)N[C@H](Cc2ccccc2)Cn2cc(-c3ccccc3N)nn2)oc(C(C)=O)c1C(=O)OC | 1.05
23 | CC(CCN1CCc2nc(-c3ccccc3)c(-c3ccccc3)cc2C1)=NOC(C)CN1CCCCc2nc(C)c(C)cc21 (stereo unspecified) | 1.53
24 | CCCNC(=O)[C@@H]1c2ccccc2C(=O)N(Cc2ccccc2Cl)[C@H]1c1ccc(CO)cc1 | 2.47
25 | COc1ccc(O[C@H]2C=C[C@@H](c3ccccc3)O[C@@H]2COC(=O)CCC(C)=NOCC[C@@H]2C=C[C@H](OC(C)=O)[C@@H](COC(C)=O)O2)cc1 | 1.69
26 | CC(C)OC(=O)C=C1C[C@@H](c2ccc(C#N)cc2)O[C@@H](c2ccc(C#N)cc2)O1 | 3.36
27 | CCCC=C(CCC)[C@@H](NC(=O)c1ccc(-c2ccccc2)cc1)c1ccc(C(=O)OC)cc1 | 3.33
28 | CCCC[C@@H](O)C1=C(C)C[C@H]2C(=O)N(Cc3ccccc3)C(=O)[C@H]2[C@H]1CO | -0.463
29 | COCCNC(=O)OCC1CCCC2(CC(OC(=O)NCCc3ccc(F)cc3)CC(CCC(=O)N[C@@H](C)C(=O)OC)O2)O1 (stereo partly specified) | 0.876
30 | C[N+](C)(C)CCCCCCNC(=O)[C@@H]1C[C@@H]2C(=O)N3CCC[C@H]3C(=O)N2[C@@H]1c1cccc(OCCO)c1 | 3.14
31 | CC(C)C[C@@H]1NC(=O)[C@H]2C[C@@H](C(=O)O)[C@@H](c3ccc(O)cc3)N2C1=O | 1.15
32 | O=C1O[C@@H](c2ccccc2)[C@@H](c2ccccc2)N2[C@@H](c3ccccc3OCCO)[C@]3(C(=O)Nc4ccc(C#CCCO)cc43)[C@@H](C(=O)O)[C@H]12 | 2.47
33 | CO[C@H]1COC(=O)[C@H](C)COC(=O)CC=C[C@@H](C)[C@H](OC)COC(=O)CC=C[C@@H]1C | -0.798
34 | C=CCC(OC(C)=O)[C@@H]1[C@@H](N(Cc2cc3ccccc3o2)C(=O)Cc2ccc(F)cc2)c2cc(OCCCO)ccc2N1C(=O)Cc1ccc(OC)cc1 (stereo partly specified) | -0.362
35 | CO[C@@H]1COC(=O)[C@H](C)NC(=O)[C@@H](C)COC(=O)CCC[C@H]1C | 2.11
36 | CC(C)(C)OC(=O)CC[C@]1(C(N)=O)COC(c2ccc(OCCCO)cc2)=N1 | 3.09

Source: PubChem BioAssay
